Records with an inconclusive call do not appear. A number with no mark means an inactive call. The source made the active and inactive calls. Unless noted, calls follow the shape of the dose curve; as a rule, active = well fitted inhibition curve with a large enough effect; inconclusive = small, poorly fitted or top-dose-only effect; inactive = flat fitted curve, though single readings scatter.

One experiment has as its system AA1029. Briefly: qHTS profiling for inhibitors of Plasmodium falciparum proliferation (AID 504749). Also: nearly all actives have a fitted effect of over 60% in size. Also: potency is read from the fitted curve at half-maximal effect. As to conditions: P. falciparum in erythrocytes, SYBR Green DNA, 72 h; series mostly up to 28.7 µM. A digest of the protocol:
(§1)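 SYBR Green fluorescence of parasite DNA, read after lysis and overnight dark incubation, measured growth over 72 h in erythrocyte culture at 0.3% parasitemia and 2.5% hematocrit. Data normalised to DMSO and 0.29 uM artemisinin, with plate-drift correction.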
On the technique in general: qHTS replaces the single test concentration by a dilution series.

A further experiment relates to AS120. Described as above. The following applies: P. falciparum in erythrocytes, SYBR Green DNA, 72 h; series mostly up to 28.7 µM. Summed up:
as §1

The next experiment relates to ATS189. Described as above. As to conditions: P. falciparum in erythrocytes, SYBR Green DNA, 72 h; series mostly up to 28.7 µM. Summed up:
as §1

For a further experiment, the system named is C2A. The description is as above. As to conditions: P. falciparum in erythrocytes, SYBR Green DNA, 72 h; series mostly up to 28.7 µM. A digest of the protocol: as §1
Another experiment deals with CP194. The description is as above. The following applies: P. falciparum in erythrocytes, SYBR Green DNA, 72 h; series mostly up to 28.7 µM. A digest of the protocol:
as §1

A further experiment has as its system CP201. The description is as above. As to conditions: P. falciparum in erythrocytes, SYBR Green DNA, 72 h; series mostly up to 28.7 µM. Summed up:
as §1

For a further experiment, the system named is CP203. The experiment is described as above. The following applies: P. falciparum in erythrocytes, SYBR Green DNA, 72 h; series mostly up to 28.7 µM. Summed up: as §1
The test system of a further experiment is CP217. The experiment is described as above. As to conditions: P. falciparum in erythrocytes, SYBR Green DNA, 72 h; series mostly up to 28.7 µM. A digest of the protocol: as §1
A further experiment concerns CP237. The experiment is described as above. The following applies: P. falciparum in erythrocytes, SYBR Green DNA, 72 h; series mostly up to 28.7 µM. A digest of the protocol: as §1
The subject of the next experiment is CP250. The description is as above. The following applies: P. falciparum in erythrocytes, SYBR Green DNA, 72 h; series mostly up to 28.7 µM. A digest of the protocol:
as §1

The next experiment concerns CP256. The description is as above. The following applies: P. falciparum in erythrocytes, SYBR Green DNA, 72 h; series mostly up to 28.7 µM. A digest of the protocol: as §1
A further experiment relates to CP268. The description is as above. As to conditions: P. falciparum in erythrocytes, SYBR Green DNA, 72 h; series mostly up to 28.7 µM. A digest of the protocol: as §1
The subject of another experiment is CP297. The description is as above. As to conditions: P. falciparum in erythrocytes, SYBR Green DNA, 72 h; series mostly up to 28.7 µM. A digest of the protocol:
as §1

The next experiment concerns CP305. The experiment is described as above. As to conditions: P. falciparum in erythrocytes, SYBR Green DNA, 72 h; series mostly up to 28.7 µM. A digest of the protocol:
as §1

Another experiment concerns CP325. The description is as above. The following applies: P. falciparum in erythrocytes, SYBR Green DNA, 72 h; series mostly up to 28.7 µM. A digest of the protocol: as §1
Another experiment has as its system HB3. The description is as above. As to conditions: P. falciparum in erythrocytes, SYBR Green DNA, 72 h; series mostly up to 28.7 µM. Summed up:
as §1

A further experiment deals with PC15. Described as above. As to conditions: P. falciparum in erythrocytes, SYBR Green DNA, 72 h; series mostly up to 28.7 µM. Summed up: as §1
A further experiment deals with PC49. Described as above. The following applies: P. falciparum in erythrocytes, SYBR Green DNA, 72 h; series mostly up to 28.7 µM. Summed up: as §1
The subject of a further experiment is TAB109. Described as above. As to conditions: P. falciparum in erythrocytes, SYBR Green DNA, 72 h; series mostly up to 28.7 µM. Summed up: as §1
A short description of experiment [1]: S16 Schwann cell PMP22 intronic element beta-lactamase assay (AID 624044; calls by dose curve; also: nearly all actives have a fitted effect of over 15% in size). As to conditions: S16 rat Schwann cells, PMP22 element beta-lactamase FRET, 24 h; ratio activity, negative = inhibition: at 38.3 µM (top of the series). A digest of the protocol:
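Beta-lactamase reporter under a PMP22 intronic regulatory element in stable S16 rat Schwann cells; 24 h compound exposure. 460 nm blue signal normalized between DMSO (0%) and potassium clavulanate, with 535 nm FRET tracking viability; curves classed by r2 and response.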

As to `CCC(C)C(N)C(=O)O` (configuration not stated), the Potency entry in the experiment with AA1029, in the experiment with AS120, with ATS189, with C2A, in the experiment on CP194 and with CP201 was “inactive” throughout. Also, the Potency entry in the experiment with CP203, with CP217, in the experiment with CP237, in the experiment on CP250, in the experiment with CP256 and in the experiment on CP268 was “inactive” throughout. The Potency entry with CP297, in the experiment with CP305, in the experiment with CP325, with HB3, with PC15 and in the experiment with PC49 was “inactive” throughout. Besides, the Potency result in the experiment on TAB109 was “inactive”.

For the molecule `CC1=C(C/C=C(\C)CCCC(C)CCCC(C)CCCC(C)C)C(=O)c2ccccc2C1=O` (configuration not stated), the Potency result (in [1]; in the experiment with C2A; with CP194; in the experiment on CP201; in the experiment on CP203; with CP217) was “inactive” in each case. In addition, the Potency entry in the experiment with CP250, with CP256, in the experiment on CP268, in the experiment on CP297, with CP305 and in the experiment on CP325 was “inactive” in each case. Also, in the experiment with PC49, the Potency entry is “inactive”. Moreover, the Potency with HB3 was 11.2 µM (active).

Consider `Cc1cnc(NC(=O)C2C(=O)c3ccccc3S(=O)(=O)N2C)s1` (configuration not stated), for which the Potency result (in experiment [1]; in the experiment with AA1029; with AS120; with ATS189; with C2A; with CP194) was “inactive” in each case. Moreover, the Potency entry in the experiment with CP201, in the experiment with CP203, with CP217, in the experiment on CP237, with CP250 and with CP256 was “inactive” in each case. Further, the Potency result with CP268, in the experiment with CP297, in the experiment on CP305, in the experiment with CP325, in the experiment with HB3 and in the experiment on PC15 was “inactive” in each case. For the same molecule, the Potency entry in the experiment with PC49 and in the experiment on TAB109 was “inactive” each time.

`COc1ccc(C(=O)/C(Br)=C/C(=O)O)cc1`: the Potency entry (in [1]; with AA1029; in the experiment with ATS189; in the experiment with C2A; in the experiment on CP201; in the experiment with CP203) was “inactive” each time. Moreover, the Potency result in the experiment with CP237, in the experiment with CP250, with CP256, in the experiment with CP268, in the experiment with CP297 and in the experiment on CP325 was “inactive” throughout. The Potency entry in the experiment on HB3, with PC15 and in the experiment with PC49 was “inactive” throughout.

Regarding `C=C1/C(=C\C=C2/CCC[C@]3(C)[C@@H]([C@H](C)/C=C/[C@@H](O)C4CC4)CC[C@@H]23)C[C@@H](O)C[C@@H]1O`, the Potency result (in experiment [1]; in the experiment with AA1029; in the experiment with ATS189; in the experiment on C2A; in the experiment on CP194; with CP201) was “inactive” throughout. Also, the Potency result in the experiment on CP203, in the experiment with CP217, in the experiment with CP237, in the experiment on CP256, in the experiment on CP268 and with CP297 was “inactive” in each case. The Potency result in the experiment on CP305, with CP325, with HB3, in the experiment on PC15, with PC49 and in the experiment on TAB109 was “inactive” throughout.

On to `CC1OC(OC2C(O)CC(OC3C(O)CC(OC4CCC5(C)C(CCC6C5CCC5(C)C(C7=CC(=O)OC7)CCC65O)C4)OC3C)OC2C)CC(O)C1O` (configuration not stated), for which the Potency entry (in [1]; with AA1029; in the experiment with AS120; in the experiment with ATS189; in the experiment with C2A; in the experiment on CP201) was “inactive” throughout. The Potency entry in the experiment on CP203, in the experiment with CP217, in the experiment on CP250, in the experiment on CP256, with CP268 and in the experiment with CP297 was “inactive” each time. Besides, the Potency entry with CP305, in the experiment with CP325, in the experiment on PC49 and in the experiment on TAB109 was “inactive” each time.

The record behind these values is PubChem BioAssay (NCATS).
